Reference: paper PMC8384837, “Expanding the binding specificity for RNA recognition by a PUF domain”

target: PUM1 PUF domain R3-EWS (Homo sapiens, UniProt Q14671 828-1176, C935E;R936W;Q939S); assay: yeast three-hybrid, YBZ-1, SC-Leu-His + 0.5 mM 3-AT, 4 days; conditions: tags: N-Gal4 AD-HA kept; label: inside an RPR1-promoter hybrid RNA with tandem MS2 sites; ssRNA
Procedure, shortened: (§1)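 A centromeric plasmid in strain YBZ-1 co-expressed Pumilio-1 PUF domain libraries, randomized at the three base-contacting residues of each repeat, with matching RNA elements; the strain carries a LexA–MS2 coat fusion and a HIS3 reporter. After four days on SC-Leu (input) or SC-Leu-His + 0.5 mM 3-AT (selection), the repeat regions were PCR-amplified and Illumina-sequenced. The interaction score is the log change in variant frequency from input to selection, using log2 and a pseudocount of 1 where absent.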

Sequence | binding signal
GGCUAGAACUAGUGGAUCCCCCGGCGCCCGGCGGCUCGAGCCCGGGUAAGUGUAAUUAGUCUGCAUGCCGCCGGGCGCCAUGCCUGCAGGUCGACUCUAGAAAACAUG | 4.58 log2 enrichment (interaction score)
GGCUAGAACUAGUGGAUCCCCCGGCGCCCGGCGGCUCGAGCCCGGGUAAGUGUAAGUAGUCUGCAUGCCGCCGGGCGCCAUGCCUGCAGGUCGACUCUAGAAAACAUG | 5.34 log2 enrichment (interaction score)
GGCUAGAACUAGUGGAUCCCCCGGCGCCCGGCGGCUCGAGCCCGGGUAAGUGUAAAUAGUCUGCAUGCCGCCGGGCGCCAUGCCUGCAGGUCGACUCUAGAAAACAUG | 3.46 log2 enrichment (interaction score)

target: PUM1 PUF domain R3-GRP (Homo sapiens, UniProt Q14671 828-1176, C935G;Q939P); assay: as above; conditions: tags: N-Gal4 AD-HA kept; label: inside an RPR1-promoter hybrid RNA with tandem MS2 sites; ssRNA
Procedure, shortened: as §1

Sequence | binding signal
GGCUAGAACUAGUGGAUCCCCCGGCGCCCGGCGGCUCGAGCCCGGGUAAGUGUAAUUAGUCUGCAUGCCGCCGGGCGCCAUGCCUGCAGGUCGACUCUAGAAAACAUG | 2.44 log2 enrichment (interaction score)
GGCUAGAACUAGUGGAUCCCCCGGCGCCCGGCGGCUCGAGCCCGGGUAAGUGUAAGUAGUCUGCAUGCCGCCGGGCGCCAUGCCUGCAGGUCGACUCUAGAAAACAUG | 3.91 log2 enrichment (interaction score)
GGCUAGAACUAGUGGAUCCCCCGGCGCCCGGCGGCUCGAGCCCGGGUAAGUGUAAAUAGUCUGCAUGCCGCCGGGCGCCAUGCCUGCAGGUCGACUCUAGAAAACAUG | 4.87 log2 enrichment (interaction score)

target: PUM1 PUF domain R3-SRC (Homo sapiens, UniProt Q14671 828-1176, C935S;Q939C); assay: as above; conditions: tags: N-Gal4 AD-HA kept; label: inside an RPR1-promoter hybrid RNA with tandem MS2 sites; ssRNA
Procedure, shortened: as §1

Sequence | binding signal
GGCUAGAACUAGUGGAUCCCCCGGCGCCCGGCGGCUCGAGCCCGGGUAAGUGUAAUUAGUCUGCAUGCCGCCGGGCGCCAUGCCUGCAGGUCGACUCUAGAAAACAUG | 2.75 log2 enrichment (interaction score)
GGCUAGAACUAGUGGAUCCCCCGGCGCCCGGCGGCUCGAGCCCGGGUAAGUGUAAGUAGUCUGCAUGCCGCCGGGCGCCAUGCCUGCAGGUCGACUCUAGAAAACAUG | 4.05 log2 enrichment (interaction score)
GGCUAGAACUAGUGGAUCCCCCGGCGCCCGGCGGCUCGAGCCCGGGUAAGUGUAAAUAGUCUGCAUGCCGCCGGGCGCCAUGCCUGCAGGUCGACUCUAGAAAACAUG | 2.73 log2 enrichment (interaction score)

target: PUM1 PUF domain R7-KYR (Homo sapiens, UniProt Q14671 828-1176, S1079K;N1080Y;E1083R); assay: as above; conditions: tags: N-Gal4 AD-HA kept; label: inside an RPR1-promoter hybrid RNA with tandem MS2 sites; ssRNA
Procedure, shortened: as §1

Sequence | binding signal
GGCUAGAACUAGUGGAUCCCCCGGCGCCCGGCGGCUCGAGCCCGGGUAAGUAUAAAUAGUCUGCAUGCCGCCGGGCGCCAUGCCUGCAGGUCGACUCUAGAAAACAUG | 3.64 log2 enrichment (interaction score)
GGCUAGAACUAGUGGAUCCCCCGGCGCCCGGCGGCUCGAGCCCGGGUAAGUGUAAAUAGUCUGCAUGCCGCCGGGCGCCAUGCCUGCAGGUCGACUCUAGAAAACAUG | 2.75 log2 enrichment (interaction score)
GGCUAGAACUAGUGGAUCCCCCGGCGCCCGGCGGCUCGAGCCCGGGUAAGUCUAAAUAGUCUGCAUGCCGCCGGGCGCCAUGCCUGCAGGUCGACUCUAGAAAACAUG | 5.86 log2 enrichment (interaction score)

target: PUM1 PUF domain R5-DRC (Homo sapiens, UniProt Q14671 828-1176, C1007D;Q1011C); assay: as above; conditions: tags: N-Gal4 AD-HA kept; label: inside an RPR1-promoter hybrid RNA with tandem MS2 sites; ssRNA
Procedure, shortened: as §1

Sequence | binding signal
GGCUAGAACUAGUGGAUCCCCCGGCGCCCGGCGGCUCGAGCCCGGGUAAGUGUUAAUAGUCUGCAUGCCGCCGGGCGCCAUGCCUGCAGGUCGACUCUAGAAAACAUG | 4.23 log2 enrichment (interaction score)
GGCUAGAACUAGUGGAUCCCCCGGCGCCCGGCGGCUCGAGCCCGGGUAAGUGUCAAUAGUCUGCAUGCCGCCGGGCGCCAUGCCUGCAGGUCGACUCUAGAAAACAUG | 3.58 log2 enrichment (interaction score)
GGCUAGAACUAGUGGAUCCCCCGGCGCCCGGCGGCUCGAGCCCGGGUAAGUGUAAAUAGUCUGCAUGCCGCCGGGCGCCAUGCCUGCAGGUCGACUCUAGAAAACAUG | 3.83 log2 enrichment (interaction score)
